# Laboratory results taken from the supplement of paper PMC4466140.
# Columns and labels:
# Test in all cases: SPOT peptide array binding signal intensity (averaged, normalized) (arbitrary units (background-subtracted, floor 0; scale differs between SH3 domains)); higher = stronger binding of the SH3 domain to the peptide
# AgAbp1 = target: AgAbp1
# In short: (§1)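 Binding signal refers to normalized, background-subtracted spot intensity averaged over replicates, expressed in arbitrary units that differ between domains. GST-fused SH3 domains from four yeast species were incubated at 10 μg/ml overnight at 4°C on cellulose membranes of synthetic 15-mer peptides with cysteines replaced by serines. Bound protein was detected with anti-GST antibody, an HRP anti-mouse secondary and luminol, and quantified with Genespotter.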
# AgBbc1 = target: AgBbc1
# In short: as §1
# AgBem1-D1 = target: AgBem1-D1
# In short: as §1
# AgBzz1-D1 = target: AgBzz1-D1
# In short: as §1
# AgBzz1-D2 = target: AgBzz1-D2
# In short: as §1
# AgCyk3 = target: AgCyk3
# In short: as §1
# AgFus1 = target: AgFus1
# In short: as §1
# AgHof1 = target: AgHof1
# In short: as §1
# AgHse1 = target: AgHse1
# In short: as §1
# AgLsb1 = target: AgLsb1
# In short: as §1
# AgLsb4 = target: AgLsb4
# In short: as §1
# AgMyo5 = target: AgMyo5
# In short: as §1
# AgNbp2 = target: AgNbp2
# In short: as §1
# AgRvs167 = target: AgRvs167
# In short: as §1
# AgSho1 = target: AgSho1
# In short: as §1
# AgSla1-D1-D2 = target: AgSla1-D1-D2
# In short: as §1
# AgSla1-D3 = target: AgSla1-D3
# In short: as §1
# CaAbp1-D1 = target: CaAbp1-D1
# In short: as §1
# CaAbp1-D2 = target: CaAbp1-D2
# In short: as §1
# CaBbc1 = target: CaBbc1
# In short: as §1
# CaBem1-D1 = target: CaBem1-D1
# In short: as §1
# CaBzz1-D1 = target: CaBzz1-D1
# In short: as §1
# CaBzz1-D2 = target: CaBzz1-D2
# In short: as §1
# CaCyk3 = target: CaCyk3
# In short: as §1
# CaFus1 = target: CaFus1
# In short: as §1
# CaHof1 = target: CaHof1
# In short: as §1
# CaHse1 = target: CaHse1
# In short: as §1
# CaLsb1 = target: CaLsb1
# In short: as §1
# CaLsb4 = target: CaLsb4
# In short: as §1
# CaMyo5 = target: CaMyo5
# In short: as §1
# CaNbp2 = target: CaNbp2
# In short: as §1
# CaRvs167 = target: CaRvs167
# In short: as §1
# CaRvs167-3 = target: CaRvs167-3
# In short: as §1
# CaSho1 = target: CaSho1
# In short: as §1
# CaSla1-D1-D2 = target: CaSla1-D1-D2
# In short: as §1
# CaSla1-D3 = target: CaSla1-D3
# In short: as §1
# ScAbp1 = target: ScAbp1
# In short: as §1
# ScBbc1 = target: ScBbc1
# In short: as §1
# ScBem1-D1 = target: ScBem1-D1
# In short: as §1
# ScBzz1-D1 = target: ScBzz1-D1
# In short: as §1
# ScBzz1-D2 = target: ScBzz1-D2
# In short: as §1
# ScCyk3 = target: ScCyk3
# In short: as §1
# ScFus1 = target: ScFus1
# In short: as §1
# ScHof1 = target: ScHof1
# In short: as §1
# ScHse1 = target: ScHse1
# In short: as §1
# ScLsb1 = target: ScLsb1
# In short: as §1
# ScLsb2 = target: ScLsb2
# In short: as §1
# ScLsb3 = target: ScLsb3
# In short: as §1
# ScLsb4 = target: ScLsb4
# In short: as §1
# ScMyo3 = target: ScMyo3
# In short: as §1
# ScMyo5 = target: ScMyo5
# In short: as §1
# ScNbp2 = target: ScNbp2
# In short: as §1
# ScPex13 = target: ScPex13
# In short: as §1
# ScRvs167 = target: ScRvs167
# In short: as §1
# ScSho1 = target: ScSho1
# In short: as §1
# ScSla1-D1-D2 = target: ScSla1-D1-D2
# In short: as §1
# ScSla1-D3 = target: ScSla1-D3
# In short: as §1
# SpAbp1-D1 = target: SpAbp1-D1
# In short: as §1
# SpBbc1 = target: SpBbc1
# In short: as §1
# SpBzz1-D1 = target: SpBzz1-D1
# In short: as §1
# SpBzz1-D2 = target: SpBzz1-D2
# In short: as §1
# SpCyk3 = target: SpCyk3
# In short: as §1
# SpHof1 = target: SpHof1
# In short: as §1
# SpHof1-2 = target: SpHof1-2
# In short: as §1
# SpHof1-3 = target: SpHof1-3
# In short: as §1
# SpHse1 = target: SpHse1
# In short: as §1
# SpLsb1 = target: SpLsb1
# In short: as §1
# SpLsb4 = target: SpLsb4
# In short: as §1
# SpMyo1 = target: SpMyo1
# In short: as §1
# SpNbp2 = target: SpNbp2
# In short: as §1
# SpPex13 = target: SpPex13
# In short: as §1
# SpRvs167 = target: SpRvs167
# In short: as §1
# SpSla1-D1-D2 = target: SpSla1-D1-D2
# In short: as §1
# SpSla1-D3 = target: SpSla1-D3
# In short: as §1
binder,measurement,setting,value
ERPKRRAPPPVPKKP,SPOT peptide array binding signal intensity,AgAbp1,1360
same,SPOT peptide array binding signal intensity,AgBbc1,936
same,SPOT peptide array binding signal intensity,AgBem1-D1,86.5
same,SPOT peptide array binding signal intensity,AgBzz1-D1,1350
same,SPOT peptide array binding signal intensity,AgBzz1-D2,1190
same,SPOT peptide array binding signal intensity,AgCyk3,2
same,SPOT peptide array binding signal intensity,AgFus1,3.5
same,SPOT peptide array binding signal intensity,AgHof1,124
same,SPOT peptide array binding signal intensity,AgHse1,22
same,SPOT peptide array binding signal intensity,AgLsb1,62.5
same,SPOT peptide array binding signal intensity,AgLsb4,25
same,SPOT peptide array binding signal intensity,AgMyo5,359
same,SPOT peptide array binding signal intensity,AgNbp2,292
same,SPOT peptide array binding signal intensity,AgRvs167,1.83
same,SPOT peptide array binding signal intensity,AgSho1,83
same,SPOT peptide array binding signal intensity,AgSla1-D1-D2,7
same,SPOT peptide array binding signal intensity,AgSla1-D3,140
same,SPOT peptide array binding signal intensity,CaAbp1-D1,1770
same,SPOT peptide array binding signal intensity,CaAbp1-D2,1480
same,SPOT peptide array binding signal intensity,CaBbc1,1090
same,SPOT peptide array binding signal intensity,CaBem1-D1,42.5
same,SPOT peptide array binding signal intensity,CaBzz1-D1,6780
same,SPOT peptide array binding signal intensity,CaBzz1-D2,3000
same,SPOT peptide array binding signal intensity,CaCyk3,29
same,SPOT peptide array binding signal intensity,CaFus1,30
same,SPOT peptide array binding signal intensity,CaHof1,0.5
same,SPOT peptide array binding signal intensity,CaHse1,24.8
same,SPOT peptide array binding signal intensity,CaLsb1,≤ 0
same,SPOT peptide array binding signal intensity,CaLsb4,243
same,SPOT peptide array binding signal intensity,CaMyo5,4.5
same,SPOT peptide array binding signal intensity,CaNbp2,814
same,SPOT peptide array binding signal intensity,CaRvs167,16.7
same,SPOT peptide array binding signal intensity,CaRvs167-3,0.75
same,SPOT peptide array binding signal intensity,CaSho1,6
same,SPOT peptide array binding signal intensity,CaSla1-D1-D2,2360
same,SPOT peptide array binding signal intensity,CaSla1-D3,698
same,SPOT peptide array binding signal intensity,ScAbp1,2010
same,SPOT peptide array binding signal intensity,ScBbc1,460
same,SPOT peptide array binding signal intensity,ScBem1-D1,4
same,SPOT peptide array binding signal intensity,ScBzz1-D1,2120
same,SPOT peptide array binding signal intensity,ScBzz1-D2,66
same,SPOT peptide array binding signal intensity,ScCyk3,2.5
same,SPOT peptide array binding signal intensity,ScFus1,6
same,SPOT peptide array binding signal intensity,ScHof1,≤ 0
same,SPOT peptide array binding signal intensity,ScHse1,≤ 0
same,SPOT peptide array binding signal intensity,ScLsb1,101
same,SPOT peptide array binding signal intensity,ScLsb2,70
same,SPOT peptide array binding signal intensity,ScLsb3,608
same,SPOT peptide array binding signal intensity,ScLsb4,10
same,SPOT peptide array binding signal intensity,ScMyo3,1180
same,SPOT peptide array binding signal intensity,ScMyo5,959
same,SPOT peptide array binding signal intensity,ScNbp2,577
same,SPOT peptide array binding signal intensity,ScPex13,257
same,SPOT peptide array binding signal intensity,ScRvs167,151
same,SPOT peptide array binding signal intensity,ScSho1,166
same,SPOT peptide array binding signal intensity,ScSla1-D1-D2,1960
same,SPOT peptide array binding signal intensity,ScSla1-D3,691
same,SPOT peptide array binding signal intensity,SpAbp1-D1,280
same,SPOT peptide array binding signal intensity,SpBbc1,76
same,SPOT peptide array binding signal intensity,SpBzz1-D1,1460
PAPPPPPRASRPTPN,SPOT peptide array binding signal intensity,AgAbp1,7.5
same,SPOT peptide array binding signal intensity,AgBbc1,438
same,SPOT peptide array binding signal intensity,AgBem1-D1,19.5
same,SPOT peptide array binding signal intensity,AgBzz1-D1,57
same,SPOT peptide array binding signal intensity,AgBzz1-D2,8
same,SPOT peptide array binding signal intensity,AgCyk3,1
same,SPOT peptide array binding signal intensity,AgFus1,≤ 0
same,SPOT peptide array binding signal intensity,AgHof1,0.5
same,SPOT peptide array binding signal intensity,AgHse1,1.5
same,SPOT peptide array binding signal intensity,AgLsb1,6.5
same,SPOT peptide array binding signal intensity,AgLsb4,185
same,SPOT peptide array binding signal intensity,AgMyo5,≤ 0
same,SPOT peptide array binding signal intensity,AgNbp2,111
same,SPOT peptide array binding signal intensity,AgRvs167,34.2
same,SPOT peptide array binding signal intensity,AgSho1,≤ 0
same,SPOT peptide array binding signal intensity,AgSla1-D1-D2,3.5
same,SPOT peptide array binding signal intensity,AgSla1-D3,2
same,SPOT peptide array binding signal intensity,CaAbp1-D1,24.5
same,SPOT peptide array binding signal intensity,CaAbp1-D2,3
same,SPOT peptide array binding signal intensity,CaBbc1,657
same,SPOT peptide array binding signal intensity,CaBem1-D1,21
same,SPOT peptide array binding signal intensity,CaBzz1-D1,934
same,SPOT peptide array binding signal intensity,CaBzz1-D2,162
same,SPOT peptide array binding signal intensity,CaCyk3,21
same,SPOT peptide array binding signal intensity,CaFus1,45.5
same,SPOT peptide array binding signal intensity,CaHof1,17.5
same,SPOT peptide array binding signal intensity,CaHse1,3.5
same,SPOT peptide array binding signal intensity,CaLsb1,0.5
same,SPOT peptide array binding signal intensity,CaLsb4,939
same,SPOT peptide array binding signal intensity,CaMyo5,1.5
same,SPOT peptide array binding signal intensity,CaNbp2,39.5
same,SPOT peptide array binding signal intensity,CaRvs167,223
same,SPOT peptide array binding signal intensity,CaRvs167-3,6.25
same,SPOT peptide array binding signal intensity,CaSho1,3.5
same,SPOT peptide array binding signal intensity,CaSla1-D1-D2,242
same,SPOT peptide array binding signal intensity,CaSla1-D3,3.75
same,SPOT peptide array binding signal intensity,ScAbp1,3
same,SPOT peptide array binding signal intensity,ScBbc1,72.5
same,SPOT peptide array binding signal intensity,ScBem1-D1,2
same,SPOT peptide array binding signal intensity,ScBzz1-D1,36
same,SPOT peptide array binding signal intensity,ScBzz1-D2,24
same,SPOT peptide array binding signal intensity,ScCyk3,2
same,SPOT peptide array binding signal intensity,ScFus1,10
same,SPOT peptide array binding signal intensity,ScHof1,56.2
same,SPOT peptide array binding signal intensity,ScHse1,6
same,SPOT peptide array binding signal intensity,ScLsb1,49.2
same,SPOT peptide array binding signal intensity,ScLsb2,3.5
same,SPOT peptide array binding signal intensity,ScLsb3,1110
same,SPOT peptide array binding signal intensity,ScLsb4,394
same,SPOT peptide array binding signal intensity,ScMyo3,40.5
same,SPOT peptide array binding signal intensity,ScMyo5,22
same,SPOT peptide array binding signal intensity,ScNbp2,10.5
same,SPOT peptide array binding signal intensity,ScPex13,304
same,SPOT peptide array binding signal intensity,ScRvs167,966
same,SPOT peptide array binding signal intensity,ScSho1,45
same,SPOT peptide array binding signal intensity,ScSla1-D1-D2,565
same,SPOT peptide array binding signal intensity,ScSla1-D3,1.5
same,SPOT peptide array binding signal intensity,SpAbp1-D1,14.5
same,SPOT peptide array binding signal intensity,SpBbc1,1
same,SPOT peptide array binding signal intensity,SpBzz1-D1,208
same,SPOT peptide array binding signal intensity,SpBzz1-D2,6.5
same,SPOT peptide array binding signal intensity,SpCyk3,3
same,SPOT peptide array binding signal intensity,SpHof1,5.5
same,SPOT peptide array binding signal intensity,SpHof1-2,5.5
same,SPOT peptide array binding signal intensity,SpHof1-3,57.5
same,SPOT peptide array binding signal intensity,SpHse1,7.5
same,SPOT peptide array binding signal intensity,SpLsb1,69.5
same,SPOT peptide array binding signal intensity,SpLsb4,1170
same,SPOT peptide array binding signal intensity,SpMyo1,99.5
same,SPOT peptide array binding signal intensity,SpNbp2,29.5
same,SPOT peptide array binding signal intensity,SpPex13,2.5
same,SPOT peptide array binding signal intensity,SpRvs167,915
same,SPOT peptide array binding signal intensity,SpSla1-D1-D2,13
same,SPOT peptide array binding signal intensity,SpSla1-D3,≤ 0
